Hit rate of the full screen: of about 5,500 compounds, about 2,000 (36%) were called active. Roughly 18% stayed inconclusive and do not appear here. Rule as the data show it: active = normalized growth mostly below about 0.91 (no sharp cut-off); inconclusive = no clear call, values can overlap the other calls; inactive = mostly above about 0.92. This is one part of the list.
Test: chemical genetic growth profiling, strain panel (AID 1159580);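 also: tested at 20 µM; growth read once vehicle control cultures reached saturation at 30 °C; 1 = growth at the plate median or of vehicle wells; lower values mean less growth of the strain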
Conditions: S. cerevisiae deletion strains, growth OD

Measured: normalized growth

Cc1[nH]c(=O)c(C#N)cc1-c1ccncc1
inactive: locus YAL013W, strain DEP1, active compounds read low 1.02 | locus YAL040C, strain CLN3, active compounds read low 1 | locus YCL061C, strain MRC1 (second series), active compounds read low 1.01 | locus YDR363W, strain ESC2, active compounds read low 1.04 | locus YER002W, strain NOP16, active compounds read low 0.997 | locus YGR078C, strain PAC10, active compounds read low 1.01 | locus YMR263W, strain SAP30, active compounds read low 1.01 | locus YMR307W, strain GAS1, active compounds read low 1.01 | locus YNL153C, strain GIM3, active compounds read low 1.01 | locus YNL175C, strain NOP13, active compounds read low 1.01 | locus YNL197C, strain WHI3, active compounds read low 1.01 | locus YNL224C, strain SQS1, active compounds read low 1.01 | locus YNL322C, strain KRE1, active compounds read low 1.01 | locus YOR083W, strain WHI5 (second series), active compounds read low 1.01 | locus YPL241C, strain CIN2, active compounds read low 0.998
